In the library only some 28% were active in any assay of this set; here they are far more common.
D1 allo mod = D1 CRE-luciferase signal change, two-sided – cell-based, HEK293 D1, dopamine EC30, D1 allosteric modulator project, primary screen. B-score at 10 µM. hit rate 5.9% among 58,000. dopamine EC30 potentiation; actives deviate in either direction. AID 641, 2007;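 active = luminescence count or its row- and column-corrected plate score outside the 99.7% band of the plate's sample wells, on either side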
Target sequence (P21728 whole entry, looked up): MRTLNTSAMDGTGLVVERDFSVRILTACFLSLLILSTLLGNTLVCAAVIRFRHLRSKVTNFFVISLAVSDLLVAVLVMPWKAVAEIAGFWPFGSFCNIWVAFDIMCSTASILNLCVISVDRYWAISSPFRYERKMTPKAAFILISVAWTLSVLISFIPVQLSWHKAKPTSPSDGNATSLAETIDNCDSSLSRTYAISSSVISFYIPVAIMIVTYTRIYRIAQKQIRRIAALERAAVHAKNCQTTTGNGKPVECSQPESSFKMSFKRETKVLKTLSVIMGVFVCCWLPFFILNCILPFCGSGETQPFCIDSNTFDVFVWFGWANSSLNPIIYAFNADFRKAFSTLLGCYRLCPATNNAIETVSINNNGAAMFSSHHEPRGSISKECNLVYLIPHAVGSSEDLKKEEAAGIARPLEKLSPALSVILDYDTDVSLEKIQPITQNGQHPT
CYP2C19 inh = blockers of cytochrome P450 2C19 activity – biochemical, luminescence, ADME assay, primary screen. P33261. CYP2C19 Supersomes, luciferin-H EGE luminescence, 30 min. inhibition, % at 5 µM. hit rate 21% among 96,000. AID 778, 2007;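 active = CYP2C19 inhibition above a set limit at 5 µM in the primary screen, cut at about 50% in these data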;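 note: plate controls were negative control wells for no effect and 2.5 mM tranylcypromine positive control for full effect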
CYP2C9 inhib = blockers of cytochrome P450 2C9 activity – biochemical, luminescence, ADME assay, primary screen. P11712. CYP2C9 Supersomes, luciferin-H conversion. inhibition, % at 5 µM. hit rate 20% among 96,000. AID 777, 2007;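 active = blocking of liver enzyme CYP2C9 beyond about 50% at 5 µM, limit read from the data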
CYP2C9 activ = human CYP2C9 activators, primary screen, biochemical, luminescence. Cytochrome P450 2C9 (Homo sapiens), P11712. activation factor at 5 µM. hit rate 1.4% among 96,000. recombinant CYP2C9, luciferin-H conversion; hits give high values; factor 1 = untreated enzyme, 0 = blocked;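 active = activation factor of 2 or more for CYP2C9 at a 5 µM dose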;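 note: 0 = sulfaphenazole-blocked wells and 1 = vehicle-only wells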
DAT uptake mod = changed hDAT dopamine uptake under cocaine IC80, either direction, primary screen, cocaine antagonist project, cell-based, LLC-PK1 hDAT, [14C]-dopamine uptake, MLSMR; Sodium-dependent dopamine transporter (Homo sapiens), Q01959; LLC-PK1 hDAT cells, [14C]-dopamine uptake with cocaine IC80; actives deviate in either direction; hit rate 1.3% among 110,000; AID 449768, 2010; B-score at 10 µM;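 active = Z score or B-score, a plate-position-corrected score, falls beyond the plate's 99.7% confidence bounds, in either direction; inactive = both scores lie inside the 99.7% bounds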;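 note: scored against the spread of the other compound wells on the same plate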
CYP2C19 activ = human CYP2C19 activators, primary screen, biochemical, luminescence. Cytochrome P450 2C19 (Homo sapiens), P33261. recombinant CYP2C19, luciferin-H EGE luminescence; hits give high values; 0 = fully inhibited enzyme, 1 = untreated enzyme. activation factor at 5 µM. 96,000 tested, under 10 active. AID 1025, 2008;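 active = activation factor of at least 2 at 5 µM in the primary screen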;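 note: 0 = wells with 2.5 mM tranylcypromine and 1 = vehicle-only wells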
The depositor's hits bear a star; nt = no result given.

SMILES	D1 allo mod	CYP2C19 inh	CYP2C9 inhib	CYP2C9 activ	DAT uptake mod	CYP2C19 activ
CCOC(=O)c1c(C)[nH]c(C(=O)C(C)OC(=O)c2oc3ccccc3c2COC)c1C (stereo not given)	nt	6	14	0.9	0.18	0.9
CCOC(=O)Cn1nc(-c2ccccc2)ccc1=O	1.1	19	6	0.9	1	0.8
CCCCn1c(SCC(=O)Nc2nccs2)nc2ccccc2c1=O	nt	8	18	0.8	-0.012	0.9
Cc1cccc(C)c1NC(=O)C1NC(=O)CC1c1ccccc1 (stereo not given)	nt	6	-7	1.1	0.68	0.9
COCCn1c(SCC(=O)Nc2cc(C)on2)nnc1-c1ccco1	nt	26	26	0.7	-1.7	0.7
COC(=O)C(O)(CC(=O)Nc1ccc(OC)cc1)C(F)(F)F (stereo not given)	nt	nt	nt	nt	-0.28	nt
Cc1ccc(F)cc1NC(=O)c1c(-c2ccccc2)noc1C	1.3	53*	13	0.9	-0.011	0.5
COc1ccc(CCN2C(=O)C3CC(C)=C(C)CC3C2=O)cc1OC (stereo not given)	nt	44	4	1	1.2	0.6
CC(C)C(c1nnnn1Cc1ccc(F)cc1)N1CCN(Cc2ccc3c(c2)OCO3)CC1 (stereo not given)	0.76	87*	72*	0.3	0.13	0.1
Cc1cc(NS(=O)(=O)c2ccc(NC(=O)c3ccco3)cc2)nc(C)n1	nt	-3	8	0.9	-0.45	1
Cc1ccc(-n2nc(C)c3c2OC(N)=C(C#N)C3c2ccoc2)cc1 (stereo not given)	-1.3	26	64*	0.4	-0.087	0.7
Cc1ccc2c(c1)C(=O)CCN2	nt	0	-14	1.1	0.15	1
CC1(C)c2[nH]c3ccccc3c2C[C@H]2C(=O)N(Cc3ccccc3F)C(=O)N21	nt	nt	nt	nt	-0.05	nt
O=C(CSc1nnnn1Cc1ccccc1)N1CCN(c2ccccc2)CC1	-0.28	-4	-19	1.2	nt	1
CCOC(=O)C(NC(=O)c1ccc(OC)cc1)(OCC1(CC)COC1)C(F)(F)F (stereo not given)	-0.46	38	63*	0.4	0.91	0.6
Cc1c(Cl)cccc1NC(=O)CSc1ncnc2c1cnn2CCc1ccccc1	nt	63*	89*	0.1	-0.93	0.4
O=C(NCCCN1CCOCC1)c1csc2c1CCCC2	-0.67	-5	-21	1.2	-1.5	1
O=C(Cn1cc([N+](=O)[O-])cn1)Nc1ccn(Cc2c(F)c(F)cc(F)c2F)n1	nt	5	-4	1	-0.35	1
COc1ccc(C(CC(=O)O)NC(=O)c2ccco2)cc1 (stereo not given)	nt	10	-2	1	-0.0014	0.9
COc1ccc(Cc2nnc(NC(=O)CSc3ccc(C)cc3)s2)cc1OC	nt	-3	-3	1	-1.1	1
Cc1occc1C(=O)Nc1cccc(C(=O)NCc2ccccc2)c1	-0.99	68*	93*	0.1	0.85	0.3
COc1ccc2c(c1)c1ncn(CCN3CCCCC3)c(=O)c1n2C	nt	43	56*	0.4	-0.8	0.6
COc1ccc(NC(=S)Nc2ccccn2)c(OC)c1	nt	33	15	0.8	0.0035	0.7
CCCC(=O)N=C1SC2CS(=O)(=O)CC2N1c1ccc(C(C)=O)cc1 (stereo not given)	-0.91	7	42	0.6	0.19	0.9
CC(C)NC(=O)c1ccccc1NC(=O)CCS(=O)(=O)Cc1ccccc1	nt	4	76*	0.2	-0.57	1
SMILES	D1 allo mod	CYP2C19 inh	CYP2C9 inhib	CYP2C9 activ	DAT uptake mod	CYP2C19 activ
CC(C)CCOc1ccc(C(=O)O)cc1	nt	83*	83*	0.2	-0.39	0.2
COC(=O)c1ccc(C)c(NC(=O)C2COc3ccccc3O2)c1 (stereo not given)	0.17	78*	79*	0.2	-0.16	0.2
Cc1nc(N)c(C#N)c(-c2ccccc2)c1C	-0.54	17	22	0.8	-0.61	0.8
O=C(NCc1ccco1)c1cccc(NC(=O)c2ccccc2)c1	-1.7	38	93*	0.1	-0.21	0.6
Cc1cccc(C)c1NC(=O)CSc1nnnn1-c1ccc(C(=O)O)cc1	nt	-3	3	1	-0.048	1
CN(c1cccc(Cl)c1)S(=O)(=O)c1cccc(C(=O)NC2=NCCS2)c1	nt	74*	82*	0.2	-0.22	0.3
CC(OC(=O)c1nsc(Cl)c1Cl)C(=O)NCc1ccc2c(c1)OCO2 (stereo not given)	nt	31	92*	0.1	-0.49	0.7
CC1CCCN(S(=O)(=O)c2ccc(S(=O)(=O)N3CCCN(Cc4ccccc4)C3)cc2)C1 (stereo not given)	0.41	95*	85*	0.2	-0.52	0
COc1ccc(N=C2NC(=O)S/C2=C\c2ccc(N(C)C)cc2)cc1	nt	15	94*	0.1	0.0023	0.8
CCCC(=O)Nc1nc(C)c(-c2csc(Nc3cc(OC)ccc3OC)n2)s1	nt	20	78*	0.2	0.12	0.8
COc1ccc(OCC(=O)N(C)Cc2ccccc2)cc1	-0.064	97*	12	0.9	-0.18	0
O=C(CN1C(=O)C2(OCCCO2)c2ccccc21)NCc1ccccc1	-0.34	64*	15	0.8	0.27	0.4
COC(=O)c1cc(NCc2ccc3c(c2)OCO3)ccc1N1CCOCC1	-0.014	77*	52*	0.5	1.5	0.2
CCCCC(=O)NC(c1ccc(OC)c(OC)c1)c1c(O)ccc2ccccc12 (stereo not given)	nt	63*	88*	0.1	0.018	0.4
CCCN1CCC(=O)N([C@H](CSc2ccc(Br)cc2)Cc2ccccc2)CC1	nt	nt	nt	nt	0.17	nt
CCCCN1CCc2c1nc1ccc(Br)cc1c2N	nt	45	12	0.9	0.053	0.6
c1ccc(CNn2c(N3CCOCC3)nc3ccccc32)cc1	-3.3*	70*	5	0.9	-0.46	0.3
O=C(Nc1ccc(Cl)cc1Cl)C1CCC(=O)N1Cc1ccccc1Cl (stereo not given)	nt	51*	33	0.7	0.006	0.5
CCN(CC)C(=O)CSc1nc(N)c(C#N)c(-c2cccs2)c1C#N	nt	nt	nt	nt	2	nt
O=C(N/N=C/c1ccc(N2CCOCC2)o1)c1cccc(F)c1	nt	nt	nt	nt	-0.39	nt
CC(C)C1COC(c2cccc3ccccc23)=N1 (stereo not given)	nt	nt	nt	nt	3*	nt
CCOc1ccc(C(=O)NCC(=O)OCC(=O)Nc2ccccc2OC)cc1	nt	46	-21	1.2	-0.7	0.5
